Results filed as inconclusive are left out. A number with no mark means an inactive call. Calls of active or inactive are those of the source. Calls follow the shape of the dose curve; as a rule, active = well fitted cell-killing curve with a large enough effect; inconclusive = small, poorly fitted or top-dose-only effect; inactive = no such curve, though single readings can be large or run the other way.
assay: qHTS of pediatric cancer cell lines to identify multiple opportunities for drug repurposing: Primary screen for A673 cells (AID 1347092); conditions: A673 Ewing sarcoma viability, CellTiter-Glo ATP luminescence, 48 h; series mostly up to 46 µM; activity change, negative = cytotoxic: at the top concentration; also: nearly all actives have a fitted effect of over 45% in size
Text: Drug repurposing or repositioning has been offered as a strategy for drug development in oncology programs. This approach has special potential for childhood cancers and other rare or orphan diseases, where the expected return on new drug development has been a disincentive to pharmaceuticals. […] In this project we exploit the poly-pharmacology of drugs to discover new indications via phenotypic screening of a panel of 19 well-characterized cell lines derived from solid tumors seen in children and adolescents. The goal is to identify approved drugs with previously unrecognized anticancer properties that has the potential to reveal new mechanisms and biological processes involved in carcinogenesis or drug resistance. We employed a titration-based paradigm (quantitative high-throughput screening or qHTS), where all compounds were tested at multiple concentrations for their effect on cell viability. Concentration-response curves (CRCs) were derived directly from the primary screen, and both potency and efficacy values were used to identify compounds with robust bioactivity profiles. We screened the NIH Chemical Genomics Center (NCGC) Pharmaceutical Collection (NPC) and Mechanism Interrogation Plate (MIPE) small molecule collections of approved and investigational compounds against these cell lines; and measured metabolically active cells after 48 hours of compound treatment as a proxy for cell viability. […] Assay Submitter: Nathalia J. Martinez, National Center for Advancing Translational Sciences, National Institutes of Health, Rockville, MD, USA; email: natalia.martinez@nih.gov. Shen, M et al. Quantitative high-throughput phenotypic screening of pediatric cancer cell lines identifies multiple opportunities for drug repurposing. Oncotarget 2017 Dec 19;9(4):4758-4772. PMID 29435139.
The cells were obtained from University of North Carolina (UNC), Pediatric Preclinical Testing Program (PPT), and Coriell Institute (CI). qHTS cell viability assay: Cells were assayed in growth media at a density of 500-1,000 cells/well. Five microliters of cells were dispensed into 1,536-well, white, solid-bottom, TC-treated plates (Greiner Bio One) using a multidrop dispenser and incubated at 37 degrees C, 5% CO2, under a humidified atmosphere for 5 hours. Twenty-three nanoliters of compounds and controls (neutral control DMSO or positive control bortezomib at final concentration of 2.3 uM) were subsequently transferred by Kalypsys pintool. For primary screens, the MIPE collection was tested at 11-point dilutions (final concentrations range from 0.78 nM to 46 µM) and the NPC collection at 8-point dilutions (final concentrations range from 0.59 nM to 46 µM). Compounds tested in follow-up screens were assayed at 11-point dilutions. Cells were incubated for 48 hours, followed by addition of 3 uL of CellTiter-Glo (Promega). After a 15min incubation at room temperature, samples were analyzed for luminescence intensity using a ViewLux High-throughput CCD imager equipped with clear filters.
% is scaled to controls: 0 for no effect and ±100 for the full control effect; potency is read from the fitted curve at half-maximal effect.

SMILES | activity change, negative = cytotoxic | Potency
Cc1c(Nc2ncccc2C(=O)O)cccc1C(F)(F)F | 0.455% | –
Cc1ccc(O)c(-n2nc3ccccc3n2)c1 | -11.7% | –
Nc1cc(-c2ccncc2)c[nH]c1=O | -1.24% | –
C#C[C@]1(O)CC[C@H]2[C@@H]3CCc4cc(O)ccc4[C@H]3CC[C@@]21C | – | 26.6 µM (active)
CNC(=O)c1c(I)c(NC(=O)CCCCC(=O)Nc2c(I)c(C(=O)O)c(I)c(C(=O)NC)c2I)c(I)c(C(=O)O)c1I | -14.3% | –
Nc1ccc(C(=O)O)c(O)c1 | 2.8% | –
COC(=O)Nc1nc2ccc(C(=O)C3CC3)cc2[nH]1 | – | 1.06 µM (active)
CCCCCCCCCCCC(=O)[O][Sn]([CH2]CCC)([CH2]CCC)[O]C(=O)CCCCCCCCCCC | 13.5% | –
CC1(C)S[C@@H]2[C@H](NC(=O)[C@H](N)c3ccccc3)C(=O)N2[C@H]1C(=O)O | 10.3% | –
COC(=O)c1nc(Cl)c(Cl)nc1N | – | 2.11 µM (active)
CCCCCCCCCCCCCCCC(=O)OC(C)C | 7.45% | –
CCCCC1C(=O)N(c2ccccc2)N(c2ccc(O)cc2)C1=O (stereo not given) | – | 10.6 µM (active)
C/C(=N\O)c1ccc(OCC(=O)N2CCCCC2)cc1 | -7.35% | –
O=C(O)Cc1ccc2c(c1)C(=O)c1ccccc1CO2 | 16.5% | –
C[N+]1(C)[C@@H]2CC(OC(=O)[C@H](CO)c3ccccc3)C[C@H]1[C@@H]1O[C@@H]12 (stereo not given in full) | 8.99% | –
O=C(O)/C=C\C(=O)O | 18.5% | –
CCCCCCCCCCCCCCCCCC(=O)O | -17.2% | –
O=C(Nc1ccc(C(=O)O)c(O)c1)c1ccccc1 | 6.81% | –
COc1ccc(-c2cc(=S)ss2)cc1 | -6.43% | –
Cc1cc(O)c2ccccc2c1O | – | 10.6 µM (active)

SMILES | activity change, negative = cytotoxic | Potency
N=C(N)N | -6.62% | –
C=CCCCCCCCCC(=O)O | -8.51% | –
O=C(/C=C/c1ccccc1)NCCO | -8.12% | –
CCCSc1ccc2nc(NC(=O)OC)[nH]c2c1 | – | 0.841 µM (active)
CN1CCN(c2cc3c(nn2)Oc2ccccc2N3C)CC1 | -3.49% [at 16.1 µM] | –
Nc1ccc(O)c([N+](=O)[O-])c1 | -22.3% [at 92.7 µM] | –
COc1cc2c3cc1Oc1cc(ccc1O)C[C@@H]1c4c(cc(OC)c(O)c4Oc4ccc(cc4)C[C@@H]3N(C)CC2)CC[N+]1(C)C | -9.63% | –
Cc1c(C(=O)O)c(O)cc2c1C(=O)c1c(O)c([C@@H]3O[C@H](CO)[C@@H](O)[C@H](O)[C@H]3O)c(O)c(O)c1C2=O | -14.4% | –
CC(N)C(=O)OC(C)(C)Cc1ccc(Cl)cc1 (stereo not given) | -10.4% | –
CCCCCCCCCCCCOCCO | 8.22% | –
Oc1c(Br)cc(Br)c2cccnc12 | – | 3.35 µM (active)
COc1ccnc2c1CCCCC2S(=O)c1nc2ccccc2[nH]1 (stereo not given) | 8.73% | –
[O-][n+]1ccccc1SSc1cccc[n+]1[O-] | – | 0.0731 µM (active)
Nc1nc2ccc([N+](=O)[O-])cc2s1 | -39.1% [at 92.7 µM] | –
Cc1c(N)c(=O)n(-c2ccccc2)n1C | -17.7% | –
NC(=O)C(c1ccccc1)(c1ccccc1)[C@@H]1CCN(CCc2ccc3c(c2)CCO3)C1 | -5.29% | –
Nc1ccc(O)c(C(=O)O)c1 | 3.78% | –
CC(C(=O)O)c1ccc2c(c1)[nH]c1ccc(Cl)cc12 (stereo not given) | -17.4% | –
CCC1C(=O)OCC1Cc1cncn1C (stereo not given) | -7.03% | –
CC(C)OC(=O)c1cc(C(=O)OC(C)C)cc([N+](=O)[O-])c1 | -7.29% [at 92.7 µM] | –

Reference: PubChem BioAssay (NCATS)
